Experimental data from PubChem BioAssay AID720554 (ICCB-Longwood Screening Facility, Harvard Medical School, 2013).
Among all 12,000 compounds or so, about 45 (0.4%) were called active. Rule as the data show it: active = inhibition mostly above about 83% (no sharp cut-off); inactive = mostly below about 52%. The sample as a whole holds a higher share of actives than the screen did.

Key:
[1] = BmaI1 acyl-homoserine lactone synthase inhibition – biochemical, fluorescence intensity, with counterscreen (AID 720554); details: BmaI1 enzyme assay, measured here: counterscreen fluorescence % control, concentration not given here
[2] = test system: acyl-homoserine lactone synthase BmaI1 (Burkholderia mallei ATCC 23344); assay: as above; details: BmaI1 enzyme assay, stronger effect = higher value, concentration not given here

Row | SMILES | inhibition [1] | inhibition [2]
1 | NS(=O)(=O)c1cc(C(=O)O)cs1 | -4.5% | 3% (inactive)
2 | N[C@@H](C(=O)N[C@@H]1C(=O)N2C(C(=O)O)=C(CSc3cn[nH]n3)CS[C@H]12)c1ccc(O)cc1 (tested in a mixture with another compound) | 6% | 93% (active)
3 | S=c1[nH]c(-c2ccccc2)cn1/N=C/c1ccc2c(c1)OCCO2 | 41.5% | 94% (inactive)
4 | CCCn1c(C)cc(/C=C(\C#N)C(=O)Oc2c(C)ccc(C)c2C)c1C | 2.5% | 17.5% (inactive)
5 | COC(=O)c1ccc(C(c2cc3c(cc2O)OCO3)N2CCN(c3ccccc3)CC2)cc1 (configuration not stated) | 24% | 83% (active)
6 | Cc1cc(=O)[nH]c(NNC(=S)Nc2ccc(S(=O)(=O)N3CCOCC3)cc2)n1 | 10% | 72% (inactive)
7 | O=C(NCc1ccccc1)c1cccc(OCC(=O)N2CCOCC2)c1 | -11% | -13.5% (inactive)
8 | FC(F)Oc1ccc(NC(=S)NNc2ccc(Cl)nn2)cc1 | 28% | 104% (active)
9 | c1coc(-c2nnc(-c3ccco3)nn2)c1 | 34% | 0% (inactive)
10 | CC(C)(C)c1ccc(C(=O)NCCc2ccccn2)cc1 | 2% | 5.5% (inactive)
11 | Cc1cc(SCC(=O)O)n2c(nc3ccccc32)c1C#N | 1% | 20% (inactive)
12 | Cc1sc2ncnc(N3CCc4ccccc43)c2c1C | 6% | 8.5% (inactive)
13 | O=C(N/N=C/c1sc(N2CCCCC2)nc1-c1cccs1)c1ccccc1 | -8.5% | 17% (inactive)
14 | Cc1ccc(Cl)cc1N1CCN(Cn2sc3ccccc3c2=O)CC1 | 8.5% | 77% (inactive)
15 | COc1ccc(NC(=O)COC(=O)C23CCC(=O)N2c2ccccc2S3)cc1 (configuration not stated) | 5% | -0.5% (inactive)
16 | Oc1c(C(c2cccnc2)N2CCOCC2)ccc2cccnc12 (configuration not stated) | 28.5% | 105% (active)
17 | CCOc1ccc(O)c(C=NC2CCCC2)c1 | 2.5% | 2.5% (inactive)
18 | CN(C)S(=O)(=O)c1cccc(-c2nnc3n2N=C(c2cccs2)CS3)c1 | -1% | 87.5% (active)
19 | CCN(C(=O)CSc1nnc(-c2ccccc2)c(-c2ccccc2)n1)C1CCS(=O)(=O)C1 (configuration not stated) | -2.5% | 6% (inactive)
20 | O=S1(=O)CCN2C=CSC2=N1 | 11.5% | 17% (inactive)
21 | CCC(=O)Nc1ccc(C(=O)CN2C(=O)NC3(CCCc4ccccc43)C2=O)cc1 (configuration not stated) | 16% | 14.5% (inactive)

Row | SMILES | inhibition [1] | inhibition [2]
22 | O=C(O)c1ccc(NNC(=S)NCC2CCCO2)cc1 (configuration not stated) | -33% | -78.5% (inactive)
23 | Cc1cccc(OCc2nnc3n2-c2ccccc2SC3)c1 | -6.5% | -1.5% (inactive)
24 | Cc1ccc(NNC(=S)NCC2CCCO2)c(C)c1 (configuration not stated) | 6.5% | 10% (inactive)
25 | COc1ccc(N(C)S(=O)(=O)c2cccc(C(=O)Nc3ccc(N4CCN(C)CC4)cc3C)c2)cc1 | 11.5% | 9% (inactive)
26 | COc1cc2c(cc1NC(=O)C(C)Sc1nncn1C)oc1ccccc12 (configuration not stated) | -6.5% | 16.5% (inactive)
27 | Cc1noc(C)c1COc1ccc(C(=O)OCC(N)=O)cc1 | 3% | 14% (inactive)
28 | COc1ccc(C(=O)Nc2ccc(N3CCCCC3)cc2)cc1 | -2% | 22.5% (inactive)
29 | COc1ccccc1/C=N/OCC(=O)NCc1ccc2c(c1)OCO2 | 3.5% | 16.5% (inactive)
30 | COc1ccc(COc2ncnc3ccccc23)cc1F | 1% | 19.5% (inactive)
31 | Cc1sc2ncnc(N)c2c1C | 9.5% | 89.5% (active)
32 | CCn1c(CCC(=O)Nc2ccc(N3CCOCC3)cc2)nc2cc(S(=O)(=O)N(C)C)ccc21 | -2.5% | 21% (inactive)
33 | CNC(=O)NC(=O)C(C)N1CCc2ccccc2C1 (configuration not stated) | -2.5% | 2.5% (inactive)
34 | Cc1ccc(SCC(=O)NC(=O)C(C)C)cc1C | 8% | 14.5% (inactive)
35 | O=C(COC(=O)/C=C/c1ccco1)Nc1cccc(C(F)(F)F)c1 | -1% | 0.5% (inactive)
36 | Cc1c(C(=O)O)sc2nc(CSc3nnc(-c4ccc(F)cc4)n3C)[nH]c(=O)c12 | 2.5% | 3% (inactive)
37 | Nc1nnc(-c2cccs2)c(=O)n1N | 70.5% | 20% (inactive)
38 | CCN(CC)C(=S)SSC(=S)N(CC)CC | -13.5% | 96% (active)
39 | O=C1c2ccccc2C(=O)N1/N=C/c1ccc(-c2ccccc2Br)o1 | 2.5% | 4.5% (inactive)
40 | Nc1ccc(S(=O)(=O)c2ccc(N)cc2)cc1 | 6% | -2.5% (inactive)
41 | CC1CC(C)CN(C(=O)c2cc3ccccc3oc2=O)C1 (configuration not stated) | 9% | 8.5% (inactive)
42 | FC(F)(F)c1nc(NNC(=S)NCC2CCCO2)c2ccccc2n1 (configuration not stated) | 25% | 100% (active)

Row | SMILES | inhibition [1] | inhibition [2]
43 | COC(=O)COc1cc(NO)ccc1N=O | 4.5% | 88.5% (active)
44 | NC(=O)C1CCN(Cc2cc(=O)oc3cc(O)ccc23)CC1 | -4.5% | 5.5% (inactive)
45 | O=C(OCC1CCCCC1)c1n[nH]c2ccccc12 | 12.5% | 30.5% (inactive)
46 | C[C@@H](C(=O)N1CCSC1=NCc1ccccc1)N1C(=O)C2CC=CCC2C1=O (some centres not stated) | 4% | 8.5% (inactive)
47 | Cc1ccc(S(=O)(=O)NCC(=O)OC2CCOC2=O)cc1 (configuration not stated) | 4% | -3% (inactive)
48 | COC(=O)c1ccc(-n2c(C)cc(C(=O)CN3C(=O)CN(C)C3=O)c2C)cc1 | -4.5% | 9% (inactive)
49 | O=C(COc1ncnc2ccc(Br)cc12)N1CCCCC1 | 4.5% | 4.5% (inactive)
50 | O=C(O)CCN(Cc1ccccc1)S(=O)(=O)c1cccs1 | 1.5% | 11% (inactive)
51 | O=C(CCSc1ccc(Cl)cc1)Nc1ccccc1 | 17.5% | 15% (inactive)
52 | Cc1nc(N2CCCC2)sc1C(=O)c1oc2ccccc2c1C | 17% | 20% (inactive)
53 | CCn1c(Cn2cc(S(=O)(=O)N3CCCC3)ccc2=O)nc2cc(S(=O)(=O)N(C)C)ccc21 | 1% | 8.5% (inactive)
54 | CC(=O)NCc1ccc(-c2csc(N)n2)o1 | 17.5% | 92.5% (active)
55 | O=c1[nH]nc(-c2ccco2)o1 | -7% | 96% (active)
56 | O=C1CCC(C(=O)NC2CCCCCC2)=NN1 | 11% | 18.5% (inactive)
57 | COc1ccccc1NC(=O)c1ccc(NC(=O)COC(=O)C2CCCO2)cc1 (configuration not stated) | -4.5% | -1.5% (inactive)
58 | O=C1N=c2ccccc2=C1c1sc(N2CCCCC2)nc1O | 8.5% | 91.5% (active)
59 | CN(C)S(=O)(=O)c1cccc(-c2nnc3n2CCCCC3)c1 | -2% | -4.5% (inactive)
60 | N#Cc1ccccc1NC(=O)CN1CCNC(=O)C1 | 5% | 6% (inactive)
61 | O=S(=O)(c1ccc(N=C=S)cc1)N1CCOCC1 | -3% | 13% (inactive)
